Hits are enriched below; roughly 11% of the tested compounds scored in any of these assays.
HPGD block – blocks human HPGD enzyme activity. P15428. purified HPGD, NADH fluorescence kinetic, PGE2 substrate. Potency, µM, most hits filed as inhibitors. hit rate 4.3% among 150,000. AID 894
Target sequence (P15428 whole entry, looked up): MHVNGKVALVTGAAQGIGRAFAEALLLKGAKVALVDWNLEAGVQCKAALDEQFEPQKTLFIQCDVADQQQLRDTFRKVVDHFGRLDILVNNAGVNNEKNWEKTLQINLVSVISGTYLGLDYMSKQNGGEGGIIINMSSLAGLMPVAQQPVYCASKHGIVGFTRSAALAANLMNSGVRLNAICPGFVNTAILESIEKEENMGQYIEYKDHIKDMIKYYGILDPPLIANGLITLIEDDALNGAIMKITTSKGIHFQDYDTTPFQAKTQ
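20 nM HPGD preincubated 15 min at room temperature with compound in 50 mM Tris-HCl pH 8, 0.01% Tween 20. Started with 1 mM NAD+ and 30 uM prostaglandin E2; NADH fluorescence (360/450 nm) read 5 times over 30-s intervals, last minus first.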
ALDH1A1 block – ALDH1A1 (human) enzyme inhibition; P00352; hit rate 7.3% among 220,000; Purified ALDH1A1, NADH fluorescence, propionaldehyde substrate; Potency, µM (titrated, usually from 75.3 µM), hits mostly inhibitors
Target sequence (P00352 whole entry, looked up): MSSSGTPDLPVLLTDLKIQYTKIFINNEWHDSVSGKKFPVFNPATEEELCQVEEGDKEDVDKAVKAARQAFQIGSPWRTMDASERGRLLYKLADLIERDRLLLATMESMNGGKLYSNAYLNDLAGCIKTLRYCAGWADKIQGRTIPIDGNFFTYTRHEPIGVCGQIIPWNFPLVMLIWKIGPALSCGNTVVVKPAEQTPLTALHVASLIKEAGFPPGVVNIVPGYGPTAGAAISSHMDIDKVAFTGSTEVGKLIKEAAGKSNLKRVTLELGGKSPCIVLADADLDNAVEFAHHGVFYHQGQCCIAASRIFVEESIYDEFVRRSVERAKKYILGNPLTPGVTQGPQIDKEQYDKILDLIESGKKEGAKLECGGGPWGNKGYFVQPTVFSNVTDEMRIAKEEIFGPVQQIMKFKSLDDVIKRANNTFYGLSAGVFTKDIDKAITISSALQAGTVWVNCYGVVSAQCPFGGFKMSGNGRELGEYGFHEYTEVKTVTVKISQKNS
HTT aggregate – mutant huntingtin aggregation inhibition. Potency, µM (titrated, usually from 46.1 µM), hits mostly inhibitors. hit rate 1.1% among 220,000. PC12 HttQ103-GFP aggregates, Acumen cytometry, 40 h. AID 1688; active = well fitted curve in the direction sought with a large enough effect; inconclusive = small, poorly fitted or top-dose-only effect, or another doubt; inactive = no such curve, though single readings can be large; an effect the other way counts as inactive or inconclusive; note: nearly all actives have a fitted effect of over 60% in size
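Steps: seed 1500 PC12 HTTQ103-GFP cells/well; add tebufenozide, 100 nM final; add compound titration; add ATPLite reagent; quantify GFP aggregates by laser scanning cytometry.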
PNC assembly inh – inhibitors of perinucleolar compartment assembly. hit rate 3.1% among 140,000. PC3M PTB-GFP, PNC prevalence imaging, 16 h; stronger effect = lower value. activity change (PNC), negative = inhibition, % at 10 µM;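 active = readout at or below -70, meaning at least 70% loss of cells showing the perinucleolar compartment, a nuclear body marking cancer cells; inconclusive = readout between -30 and a set limit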
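Compounds are pinned in duplicate onto adhered PC3M cells stably expressing GFP-tagged PTB and incubated 16 h at 37 C. Cells are then fixed, nuclei stained with Hoechst, and PNC-positive cells counted.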
HTT cytoprotect – Huntington cell model cytoprotection by ATP luminescence | PC12 HTT-Q103 induced, cytoprotection, ATP luminescence, 40 h | Potency, µM (top dose mostly 56.4 µM), actives largely listed as activators | hit rate 0.14% among 230,000; active = well fitted curve in the direction sought with a large enough effect; inconclusive = small, poorly fitted or top-dose-only effect, or another doubt; inactive = no such curve, though single readings can be large; an effect the other way counts as inactive or inconclusive; note: nearly all actives have a fitted effect of over 45% in size
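PC12 cells with ecdysone-inducible HTT exon 1 Q103-GFP, induced with 100 nM tebufenozide and co-treated with library compounds in a dose series (1536-well, 1500 cells/well). Cytoprotection read as ATP content by ATPlite luminescence.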
GoLoco inh red – blocks human Gai1 binding to RGS12 GoLoco peptide, red readout; Potency, µM (top dose mostly 61.6 µM), actives largely listed as inhibitors; hit rate 0.44% among 230,000; Gai1:RGS12 GoLoco peptide FP, rhodamine, 10 min; AID 880; P63096; active = well fitted inhibition curve with a large enough effect, not every such curve was filed as active; inactive = no such curve, though single readings can be large or run the other way; note: nearly all actives have a fitted effect of over 30% in size
Large screens that a line does not name were inactive. Unless noted, calls come from the whole dose curve; as a rule, active = well fitted inhibition curve with a large enough effect (not every such curve was filed as active); inconclusive = small, poorly fitted or top-dose-only effect, or another doubt; inactive = no such curve, though single readings can be large or run the other way.

CC1CC1c1ccc(/C=C(\C#N)C(=O)Nc2ccccc2Cl)o1 (stereo not given)	ALDH1A1 block inconclusive
CCN(CC)S(=O)(=O)c1ccc(Cl)nc1	none (no result: HPGD block, PNC assembly inh)
CCCc1cc(C(=O)Nc2ccccc2SC)no1	HPGD block 22µM, ALDH1A1 block inconclusive
COC(=O)[C@H](COC(C)(C)C)NC(=O)O[C@@H]1Cc2cc(OC)ccc2O[C@H]1c1cccc(OC)c1	none (no result: HTT aggregate, PNC assembly inh)
COc1ccc2c(c1)C(=O)[C@H](OC(=O)NCCc1ccc(OC)c(OC)c1)[C@@H](c1ccc(OC)c(Br)c1)O2	HTT cytoprotect inconclusive (no result: HTT aggregate, PNC assembly inh)
CCCS(=O)(=O)c1nnnn1-c1cccc(OC)c1	HPGD block 22.4µM, ALDH1A1 block 1.41µM, HTT aggregate 3.55µM
Cc1ccccc1S(=O)(=O)Nc1nc2ccccc2nc1N1CCc2ccccc2C1	HPGD block inconclusive, HTT aggregate inconclusive
CCN(CC)S(=O)(=O)c1ccc2c(c1)c(C(=O)O)cn2C	none
Cc1ccc(NC(=O)Cn2cnc3c(cnn3C(C)(C)C)c2=O)cc1	PNC assembly inh -100.0
CC(C)Oc1ccc(C2C(C(=O)c3ccco3)=C(O)C(=O)N2Cc2cccnc2)cc1 (stereo not given)	none
Cc1nc(Cl)cc(CS(=O)(=O)c2ccc(Cl)cc2)n1	ALDH1A1 block 20µM (no result: HPGD block, PNC assembly inh)
C=CCNC(=O)C1CCN(c2ccc(S(=O)(=O)N3CCOCC3)cc2[N+](=O)[O-])CC1	HTT aggregate inconclusive (no result: HPGD block, PNC assembly inh)
NC(=O)c1c(-c2ccc(Cl)cc2Cl)csc1NC(=O)Cc1ccccc1	ALDH1A1 block inconclusive, HTT aggregate 11µM
COC(=O)CCC[N+](C)(C)C	none (no result: HPGD block, ALDH1A1 block, PNC assembly inh, GoLoco inh red)
Cc1ccc(-c2nnn(CC(=O)N(Cc3ccco3)C(C(=O)NC(C)(C)C)c3cccs3)n2)o1 (stereo not given)	ALDH1A1 block 28µM
C=C1C(=O)O[C@@H]2[C@H]3O[C@]3(C)CCC=C(C)CC[C@@H]12	ALDH1A1 block 20µM (no result: HTT aggregate, PNC assembly inh)
O=C(OCC(=O)N1CCCCCC1)c1ccc(Cl)c(S(=O)(=O)N2CCCC2)c1	ALDH1A1 block inconclusive (no result: HPGD block, PNC assembly inh)
CC(C)NS(=O)(=O)c1ccc(NC(=S)NC(=O)c2cccc([N+](=O)[O-])c2)cc1	HPGD block inconclusive, ALDH1A1 block 8.91µM
O=C(/C=C/c1ccc(F)cc1)NCc1ccco1	HPGD block 25.1µM
COc1ccc(CC(=O)N2CCCC(C)C2)cc1 (stereo not given)	HPGD block 28.2µM
Cc1nn2c(COc3ccc(NC(=O)c4ccccc4Cl)cc3)nnc2c2ccccc12	HPGD block 14µM (no result: HTT cytoprotect)
COC(=O)c1cccc(NC(=S)NCc2ccc(F)cc2)c1	none (no result: HPGD block, PNC assembly inh, HTT cytoprotect)
Cc1nnc(NC(=O)CSc2nnc(-c3ccco3)o2)s1	none (no result: HPGD block, PNC assembly inh)
COc1ccccc1NC(=O)c1c(Nc2ccccc2C)sc(C(=O)Nc2cccc(Cl)c2)c1N	PNC assembly inh inconclusive
O=C1/C(=C/c2ccco2)Oc2c1ccc(O)c2CN1CCCCC1	HPGD block inconclusive, ALDH1A1 block inconclusive (no result: HTT cytoprotect)
CCC1CCCCN1C(=O)Cn1nc([N+](=O)[O-])c(Cl)c1C (stereo not given)	none (no result: HPGD block, PNC assembly inh)
COc1ccc(Oc2nc3c(c(=O)n(C)c(=O)n3C)n2Cc2cccc(OC)c2)cc1	none
COc1ccc(/C=N/NC(=O)c2nn(-c3ccccc3)c(=O)c3c(N)scc23)cc1	HPGD block 28.2µM, ALDH1A1 block 28.2µM
COc1ccccc1NS(=O)(=O)c1cc(NC(=O)c2ccc3c(c2)OCCO3)ccc1C	ALDH1A1 block inconclusive
Nn1cc(-c2ccccc2)nc1SCC(=O)NCCc1ccccc1	ALDH1A1 block 3.16µM (no result: HPGD block, PNC assembly inh)
Cc1noc(C)c1C(=O)N1CCC(CO)(Cc2ccccc2)CC1	ALDH1A1 block 4µM (no result: HPGD block, PNC assembly inh)
O=C(O)c1ccc(N2C(=O)C3C4c5ccccc5C(Br)(c5ccccc54)C3C2=O)cc1 (stereo not given)	none (no result: HPGD block, PNC assembly inh)
CC(C)CCNC(=O)c1ccc(CS(=O)(=O)Cc2ccccc2F)o1	none (no result: HPGD block, PNC assembly inh)
CNc1nnc(Sc2ncccc2[N+](=O)[O-])s1	none (no result: HPGD block, ALDH1A1 block, PNC assembly inh)
O=C(c1nn(Cc2ccccc2)c(=O)c2ccccc12)N1CCc2ccccc2C1	ALDH1A1 block 0.89µM
COc1ccc(-c2nnc3ccc(SCC(=O)N4CCOCC4)nn23)cc1	none
C[C@]12CC[C@H]3c4ccc(O)cc4CC[C@@H]3[C@H]1CC[C@@H]2OC(=O)CCc1ccccc1	none (no result: HTT aggregate, PNC assembly inh)
COC(C[C@@H]1O[C@@H]1C(=O)COCc1ccccc1)OC	none (no result: HPGD block, ALDH1A1 block, PNC assembly inh)
CCCCCCS(=O)[C@H]1CS(=O)(=O)C[C@@H]1S(=O)CCCCCC (stereo not given in full)	HPGD block 13µM, ALDH1A1 block inconclusive
Cc1cccc(NC(=O)Cn2c([N+](=O)[O-])cnc2C)c1C	HTT cytoprotect inconclusive
Cn1nc(OCC(N)=O)ccc1=O	PNC assembly inh -100.0
CC1CCC(C(=O)O)NC1c1cccc(N2CCCC2=O)c1 (stereo not given)	none (no result: HPGD block, HTT aggregate, PNC assembly inh, GoLoco inh red)
CCOC(=O)C1CCCN(Cc2nc3ccc([N+](=O)[O-])cc3c(=O)n2-c2ccc(OC)cc2OC)C1 (stereo not given)	none (no result: HPGD block, PNC assembly inh)
OCCOCCN1CCN([C@@H](c2ccccc2)c2ccc(Cl)cc2)CC1	none (no result: HTT aggregate, PNC assembly inh)
CCOc1ccccc1Nc1ccc(C(=O)O)cc1NC(C)=O	HPGD block 22µM, ALDH1A1 block inconclusive
CC1CCCC(C)N1C(=C(Cl)Cl)C(=C1SCCS1)[N+](=O)[O-] (stereo not given)	ALDH1A1 block inconclusive (no result: HPGD block, PNC assembly inh)
CCOC(=O)CSc1nc(N2CCOCC2)c2c(c1C#N)CC(C)(C)N(C)C2	ALDH1A1 block 17.8µM (no result: HPGD block, GoLoco inh red)
Nc1nnc(N2CCCCCC2)s1	none
c1ccc2c(c1)CC1(CCCC1)n1nnnc1-2	ALDH1A1 block 13µM (no result: HPGD block, GoLoco inh red)
CS(=O)(=O)N(CCC#N)Cc1ccco1	HTT cytoprotect inconclusive (no result: HPGD block, PNC assembly inh)
Cc1cc(N2CCC(C)CC2)nc(-n2nc(C)cc2C)n1	PNC assembly inh -96
CC(C)(C)n1nnnc1CN(Cc1ccc(F)cc1)Cc1ccco1	ALDH1A1 block 14.1µM
COc1ccc2c(c1)C(=O)[C@@H](OC(=O)NC1CCCC1)[C@H](c1ccc(OC)c(Br)c1)O2	none (no result: HTT aggregate, PNC assembly inh)
CC1=NNC(=S)NCCCN2CCN(CCCNC(=S)NN=C(C)C=NNC(=S)NCCCN3CCN(CCCNC(=S)NN=C1)CC3)CC2	none (no result: HTT aggregate, PNC assembly inh)
CCOC(=O)C1CCCN(S(=O)(=O)c2ccc(Br)c(OC)c2)C1 (stereo not given)	ALDH1A1 block 11µM, PNC assembly inh inconclusive
O=c1cc(-c2ccccc2)nc2nc(CCc3ccccc3)[nH]n12	PNC assembly inh -107

Screening data: PubChem, National Center for Advancing Translational Sciences (NCATS)
